# Measurements: PubChem BioAssay (NCATS)
# Records with an inconclusive call do not appear. The source made the active and inactive calls. Calls come from the whole dose curve; as a rule, active = well fitted cell-killing curve with a large enough effect; inconclusive = small, poorly fitted or top-dose-only effect, or effect the other way; inactive = no such curve, though single readings can be large or run the other way.
# Test: Viability qHTS for spleen associated tyrosine kinase inhibitor (SYKi) drug resistant MV4-11 cells (AID 1963824); note: nearly all actives have a fitted effect of over 35% in size
# Details: SYKi-resistant MV4-11 viability, CellTiter-Glo, 72 h; series mostly up to 45 µM; viability, % of control: at the top concentration
# Outline: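 SYK-inhibitor-resistant MV4-11 AML cells were seeded at 500 per well onto compound and cultured 72 hours (37 °C, 5% CO2). CellTiter-Glo was then added, and after 10 min at room temperature, luminescence gave viability.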
# Potency is the fitted concentration of half-maximal effect.
Structure (SMILES),Potency,"viability, % of control"
O=C(NC1CCN(CCCCC2(C(=O)NCC(F)(F)F)c3ccccc3-c3ccccc32)CC1)c1ccccc1-c1ccc(C(F)(F)F)cc1,2590 nM (active),–
CC1(C)SC2C(NC(=O)[C@H](NC(=O)N3CCNC3=O)c3ccccc3)C(=O)N2C1C(=O)O (stereo partly specified),–,104% (inactive)
CC(=O)O[C@H]1CC(C)(C)CC2[C@]13CO[C@@]21CCC2[C@@]4(C)CC[C@H](O[C@@H]5OC[C@H](O[C@@H]6O[C@H](CO)[C@@H](O)[C@H](O)[C@H]6O[C@@H]6OC[C@@H](O[C@@H]7O[C@H](CO)[C@@H](O)[C@H](O)[C@H]7O)[C@H](O)[C@H]6O)[C@H](O)[C@H]5O[C@@H]5O[C@H](CO)[C@@H](O)[C@H](O)[C@H]5O)[C@@](C)(CO)C4CC[C@@]2(C)[C@]1(C)C[C@H]3O (stereo partly specified),1230 nM (active),–
OC[C@H]1O[C@@H](OCc2ccccc2)[C@H](O[C@@H]2OC[C@@H](O)[C@H](O)[C@H]2O)[C@@H](O)[C@@H]1O,–,93.5% [at 17.3 µM] (inactive)
C[C@@H]1O[C@@H](O[C@H]2[C@H](O[C@H]3[C@H](O[C@H]4CC[C@@]5(C)C(CC[C@]6(C)C5CC=C5[C@@H]7CC(C)(C)CC[C@]7(C(=O)O[C@@H]7O[C@H](CO)[C@@H](O[C@@H]8O[C@@H](C)[C@H](O)[C@@H](O)[C@H]8O)[C@H](O)[C@H]7O)CC[C@]56C)C4(C)C)OC[C@H](O)[C@@H]3O)O[C@H](CO)[C@@H](O)[C@@H]2O)[C@H](O)[C@H](O)[C@H]1O (stereo partly specified),–,2.33% [at 9.25 µM] (inactive)
COc1cc(C)c(C(=O)Oc2cc(C)c(C(=O)Oc3cc(C)c(C(=O)NC(C)C(=O)O)c(O)c3)c(O[C@@H]3O[C@H](CO)[C@@H](O)[C@H](O)[C@H]3OC(C)=O)c2)c(OC)c1 (stereo partly specified),–,80.3% [at 17.3 µM] (inactive)
